Shown are actives, neighbours in structure and some others; about 2.4% of the full set was active somewhere.
p53ts 39C tox – cytotoxicity in p53ts cells at nonpermissive temperature. H1299-p53A138V viability at 39C, ATP luminescence, 24 h. Potency, µM (top dose mostly 46.1 µM), without a hit: at the highest dose activity change, negative = cell killing, actives largely listed as cytotoxic. 130,000 compounds, 1.5% hits. AID 902; note: % is set by controls: 0 for no effect and ±100 for the full control effect; nearly all actives have a fitted effect of over 55% in size
FLuc inh – inhibitors of firefly luciferase; purified firefly luciferase, luminescence, 8 min; Potency, µM (titrated, usually from 57.1 µM), without a hit: at the top dose activity change, negative = inhibition, actives largely listed as inhibitors; 72,000 compounds, 2.2% hits; AID 411; P08659; note: % is set by controls: 0 for no effect and ±100 for the full control effect; nearly all actives have a fitted effect of over 40% in size
Target sequence (P08659 whole entry, looked up): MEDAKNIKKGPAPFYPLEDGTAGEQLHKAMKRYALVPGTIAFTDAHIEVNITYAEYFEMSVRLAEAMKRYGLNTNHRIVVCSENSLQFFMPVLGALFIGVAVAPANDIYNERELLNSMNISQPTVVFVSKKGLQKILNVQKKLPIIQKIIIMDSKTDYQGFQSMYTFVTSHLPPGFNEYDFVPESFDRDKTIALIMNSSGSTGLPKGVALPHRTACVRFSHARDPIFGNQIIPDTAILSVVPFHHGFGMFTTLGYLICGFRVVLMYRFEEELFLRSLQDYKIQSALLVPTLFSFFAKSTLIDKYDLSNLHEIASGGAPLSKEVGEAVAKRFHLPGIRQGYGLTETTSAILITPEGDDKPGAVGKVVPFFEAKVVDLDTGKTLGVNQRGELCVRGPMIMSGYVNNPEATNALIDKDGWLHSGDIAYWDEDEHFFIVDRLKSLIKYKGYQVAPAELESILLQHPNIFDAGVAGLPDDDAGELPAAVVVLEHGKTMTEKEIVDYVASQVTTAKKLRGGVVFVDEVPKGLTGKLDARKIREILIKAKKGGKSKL
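Substrate buffer containing 10 uM ATP (pH 7.2 imidazole, Mg2+, KCl, detergent, BSA) is dispensed, compound pinned in, then luciferase/luciferin detector mix added. After 8 min at ambient temperature, light output is measured.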
IkB signaling – suppresses IkB signaling in ABC-DLBCL reporter cells. ABC-DLBCL IkBa-CBG/CBR dual luciferase ratio, 4 h; response scale: scaled: untreated 0%, proteasome inhibitor 100%. Potency, µM (highest dose often 57.1 µM), inactives show at the top dose IkBa stabilization activation. 110,000 compounds, 0.04% hits; active = well fitted curve in the direction sought with a large enough effect in the signal ratio, not every such curve was filed as active; inconclusive = small, poorly fitted or top-dose-only effect, or a change in a side signal; the % refers to the signal ratio;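 note: the direction sought is a rising ratio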
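Curves were fitted separately to fusion (green), unfused (red) and ratio luminescence, then classed by r2, magnitude and activity. Cells: OCI-Ly3, 4 h compound plus doxycycline at 37C; 10 uM MG-132 defined full response.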
p53ts 32C kill – cytotoxicity in p53ts cells at permissive temperature. H1299-p53A138V at 32C, ATP luminescence viability, 24 h. Potency, µM (doses to about 46.1 µM), for inactives: at the highest dose activity change, negative = cytotoxicity, usual class: cytotoxic. 130,000 compounds, 0.93% hits. AID 924;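 note: 0% = DMSO and -100% = full killing by reference compound; nearly all actives have a fitted effect of over 55% in size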
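ATP-content luminescence (ATPlite) read-out after 24 h compound exposure at 32C in H1299-p53A138V cells (600/well). Tested up to 46 uM. Normalized to DMSO (0%) and 100 uM tamoxifen (100% killing); Hill-fit AC50.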
Imprint erasure – inducers of genomic imprint erasure in mouse ES cells; mouse ES Peg3-LacZ reporter, beta-gal luminescence, 40 h; Potency, µM (doses to about 60.7 µM), without a hit: at the top dose activity change, positive = activation, hits mostly activators; 110,000 compounds, 0.02% hits
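Gelatin-coated wells received 300 freshly trypsinized female ES cells with a Peg3LacZ-Neo reporter on the maternal allele, then incubated 40 hours at 37C. BetaGlo was added for 5 minutes at room temperature before a single luminescence read.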
* marks the source's active call; other numbers are inactive results; ? = inconclusive; . = no result shown; [ ] = dose if it differs, or a comment. Unless noted, calls come from the whole dose curve; as a rule, active = well fitted curve in the direction sought with a large enough effect; inconclusive = small, poorly fitted or top-dose-only effect, or another doubt; inactive = no such curve, though single readings can be large; an effect the other way counts as inactive or inconclusive. Potency is the fitted concentration of half-maximal effect.

SMILES	p53ts 39C tox	FLuc inh	IkB signaling	p53ts 32C kill	Imprint erasure
NC(=O)c1ccccc1N/C=C/C(=O)c1ccccc1	10µM*	3.2µM*	?	5µM*	-87%
Cc1cc(NC(=O)c2cccc(F)c2)ncc1NC(=O)c1ccco1	?	16µM*	12%	-20%	.
COc1ccccc1Nc1nn2c(=O)c3ccc(C(=O)NCCC4=CCCCC4)cc3nc2s1	3.2µM*	.	?	5µM*	-37%[10.9 µM]
COc1ccc(NCc2cc3cc4c(cc3n(CC(=O)Nc3ccc(C)c(C)c3)c2=O)OCO4)cc1	-2%	.	?	20%	9%[10.9 µM]
Clc1ccccc1Cc1cn2cc(-c3ccccc3)nc2s1	3.2µM*	.	?	?	-19%[10.9 µM]
CCCN1C(=O)c2ccc(C(=O)Nc3nccs3)cc2C1=O	0%	13µM*	-7%	0%	3%
Cc1oc2c(cc(NS(=O)(=O)c3ccc(Br)cc3)c3ccccc32)c1C(=O)OCc1ccccc1	20µM*	.	?	-21%	-18%[10.9 µM]
Cc1nn(CC(=O)NCc2ccc(N(C)C)cc2)c(=O)c2nn(-c3ccccc3)c(C)c12	-14%	.	-1%	9%	-5%[10.9 µM]
O=S(=O)(c1ccccc1)N1CCC[C@@]2(CCN(c3cccc(-c4ccccc4)c3)C2)C1	-15%	-3%[11.4 µM]	2%[11.4 µM]	-8%	.
C=CCN1C(=O)C2C(C(=O)NCc3ccccc3)C3(C)C=CC2(O3)C1C(=O)NC(C)(C)C (stereo not given)	-1%	1%	-1%	10%	10µM*
COc1ccc(CNC(=O)C2CCN(c3nnc(C)c4c(C)n(-c5ccc(C)cc5)nc34)CC2)cc1	?	.	?	?	-8%[10.9 µM]
Clc1ccc([C@@H](c2ccccc2Cl)C(Cl)Cl)cc1	.	-5%	18%	.	.
Cc1ccc(NC(=O)N2CCc3ccccc32)cc1	5µM*	.	.	4.5µM*	.
COc1cc(SC)ccc1C(=O)Nc1ccc2c(c1)OCCO2	13µM*	1.3µM*	?	10µM*	-74%
CCN(C(=O)c1ccc(C(=O)N(CC)c2ccccc2C)cc1)c1ccccc1C	16%	.	?	8%	-8%[10.9 µM]
COc1ccccc1NC(=O)c1c(NCc2ccc(C)o2)sc2c1CCC(C)C2 (stereo not given)	15%	.	?	?	-14%[10.9 µM]
Cc1cc(C)c2c(n1)nn1c(NCCCn3ccnc3)cc(C)nc21	-9%	1%	-2%	4%	-11%
Cc1cc(C)c2c(c1)c(C)cc1nnc(SCC(=O)c3ccccc3)n12	33%	.	?	-1%	5%[10.9 µM]
CCCCN(CC)C(=O)CSc1nc2n[nH]c(C)c2c(=N)n1-c1cccc(Cl)c1	-6%	.	?	6%	-11%[10.9 µM]
Clc1ccccc1-c1nnc(-c2ccccc2Cl)o1	-14%	.	.	?	.
CCN(CC)CCNC(=O)c1ccc2c(=O)n3nc(Nc4cccc(Cl)c4C)sc3nc2c1	20µM*	.	-3%	?	-4%[10.9 µM]
COC(=O)c1ccc(Cn2c(SCc3cccc(C)c3)nc3ccncc32)cc1	?	.	7%	25µM*	-10%[10.9 µM]
CCCC[C@H](CC)CN=C(N)NC(N)=NCCCCCCN=C(N)NC(N)=NC[C@@H](CC)CCCC	13µM*	2%[25.5 µM]	17%[25.6 µM]	-21%[20.6 µM]	-26%[16.8 µM]
Cc1nc2nc(-c3ccccc3)cc(=O)n2[nH]1	13µM*	25µM*	10%	16µM*	-89%
COC(=O)Cn1ncc2c(C)n(Cc3ccccc3)c(C)c2c1=O	?	20µM*	0%	?	-15%
SMILES	p53ts 39C tox	FLuc inh	IkB signaling	p53ts 32C kill	Imprint erasure
Cc1cccc(-c2nc(CCNC(=O)c3ccccc3Br)cs2)c1	?	.	0%	2%	13%[10.9 µM]
CC1=C(C(=O)Nc2cccnc2)C(c2ccc(F)cc2)n2nc(SCc3ccccc3)nc2N1 (stereo not given)	21%	.	?	-1%	-8%[10.9 µM]
c1coc(-c2nnc(-c3ccc4c(c3)OCO4)o2)c1	?	10µM*	4%	?	-81%
Clc1ccc(-n2ncc3c(NCCCn4ccnc4)ncnc32)cc1	.	-7%[25.5 µM]	.	.	.
Cc1cc2c(cc1NS(=O)(=O)c1cccc(C#N)c1)n(C)c(=O)c(=O)n2C	-15%	.	-1%	1%	-9%[10.9 µM]
O=C(O)CCCCCC[C@@H]1C(=O)NC(=O)N1CC[C@@H](O)C1CCCCC1	.	-3%	11%	.	.
Clc1cccc(N2CCN(c3ncnc4c3nc3n4CCCCC3)CC2)c1	13µM*	.	?	?	-22%[10.9 µM]
O=C(Nc1ccccc1C(F)(F)F)c1ccc2oc(=O)c(S(=O)(=O)c3ccc(F)cc3)cc2c1	13µM*	.	?	10µM*	-6%[10.9 µM]

Screening results as filed in PubChem BioAssay.
